# Screening data deposited in PubChem BioAssay by National Center for Advancing Translational Sciences (NCATS).
# NPC1 promoter act: NPC1 promoter activation | Huh7 NPC1 promoter luciferase reporter, 24 h | AID 485313 | 2.4% of 320,000 active | Potency, µM (highest dose often 9.22 µM), hits mostly activators; further: nearly all actives have a fitted effect of over 60% in size
#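 Stably transfected Huh7 (NPC1 promoter→luciferase), 1500 cells/well in Opti-MEM + 10% FBS, 2 h settle, then compound 24 h at 37 °C. Luminescence after 10 min with Amplite reagent.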
# Rab9 promoter act: activators of Rab9 promoter. Potency, µM (highest dose often 9.22 µM), usual class: activators. Huh7 Rab9 promoter-luciferase reporter, luminescence, 24 h. 2.8% of 320,000 active; further: nearly all actives have a fitted effect of over 60% in size
#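 Promoter activation is measured as luciferase luminescence in Huh7 cells stably transfected with a Rab9 promoter–luciferase construct, following 24 h compound exposure at 37 °C and 10 min reagent incubation at ambient temperature.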
# ELG1 genotox: genotoxicity induction in ELG1-luciferase HEK293T cells. HEK293T ELG1-luciferase reporter, luminescence, 16 h. Potency, µM (doses to about 46 µM), hits mostly activators. 1.3% of 330,000 active. AID 504466; further: nearly all actives have a fitted effect of over 60% in size
#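 HEK293T cells expressing luciferase-tagged ELG1 were exposed to compound or DMSO vehicle for 16 hr at 37 °C and 5% CO2. Luciferase activity was then measured with ONE-Glo after 30 min at room temperature.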
# FLuc modulator: inhibits or activates purified firefly luciferase, miR-21 counter-screen. Potency, µM (titrated, usually from 57.5 µM), most hits filed as inhibitors. 6.9% of 360,000 active. purified FLuc, Km substrates, luminescence inhibition; further: nearly all actives have a fitted effect of over 55% in size
# Target sequence (P08659 whole entry, looked up): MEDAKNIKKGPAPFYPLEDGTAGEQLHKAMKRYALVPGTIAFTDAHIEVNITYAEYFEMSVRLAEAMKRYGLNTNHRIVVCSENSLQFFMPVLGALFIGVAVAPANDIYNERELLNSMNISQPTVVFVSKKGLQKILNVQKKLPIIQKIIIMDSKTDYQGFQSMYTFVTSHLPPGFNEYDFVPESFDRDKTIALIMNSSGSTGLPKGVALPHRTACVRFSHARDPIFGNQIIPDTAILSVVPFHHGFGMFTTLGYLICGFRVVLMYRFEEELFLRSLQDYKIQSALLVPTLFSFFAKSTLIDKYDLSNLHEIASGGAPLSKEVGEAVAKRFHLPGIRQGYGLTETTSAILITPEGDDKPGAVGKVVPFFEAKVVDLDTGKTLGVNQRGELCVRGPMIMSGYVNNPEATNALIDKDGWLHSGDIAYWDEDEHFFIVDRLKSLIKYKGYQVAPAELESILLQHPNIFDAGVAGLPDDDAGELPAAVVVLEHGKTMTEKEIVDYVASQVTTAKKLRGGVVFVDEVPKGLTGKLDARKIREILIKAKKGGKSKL
#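 Purified P. pyralis luciferase, 10 nM final, with Km-level 10 uM D-luciferin and 10 uM ATP in 50 mM Tris acetate pH 7.5, 10 mM Mg acetate, 0.01% Tween-20, 0.05% BSA; 6-point qHTS titration about 60 µM downward; luminescence read.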
# SMN2 splice up: enhancers of SMN2 splice variant expression; HEK293 SMN2-luciferase splicing reporter, luminescence, 30-36 h; Potency, µM (top dose mostly 46.1 µM), actives largely listed as activators; 2.8% of 210,000 active; further: nearly all actives have a fitted effect of over 55% in size
#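 qHTS luciferase splicing reporter: luminescence rises when SMN2 exon 7 is included in transfected HEK293 cells. Compound exposure lasted 30-36 h at 37C, with 4.5 mM final sodium butyrate as control, followed by a ONE-Glo read.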
# ELG1 DNA repair: inhibitors of ELG1-dependent DNA repair in HEK293T cells; HEK293T ELG1-luciferase reporter, luminescence, 16 h; DNA damage induced by 5-fluorouridine; Potency, µM (highest dose often 46.1 µM), hits mostly inhibitors; 2.3% of 330,000 active; AID 504467; further: nearly all actives have a fitted effect of over 55% in size
#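 Quantitative HTS, concentration-response format. 2,000 cells/well co-treated with 5-fluorouridine and compound, 16 hr in 5% CO2 at 37 °C; ONE-Glo luminescence read after 30 min.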
# A number is an active result; 0 = inactive; ? = inconclusive; - = no result given; ! = a repeat was not active; [ ] = another dose, or the depositor's remark. Rows were chosen to be rich in hits. Some 9.2% of all compounds tested hit in one or more screens of this group. The call rests on the fitted dose curve; in most records, active means well fitted curve in the direction sought with a large enough effect; inconclusive means small, poorly fitted or top-dose-only effect, or another doubt; inactive means no such curve, though single readings can be large; an effect the other way counts as inactive or inconclusive.
SMILES,NPC1 promoter act,Rab9 promoter act,ELG1 genotox,FLuc modulator,SMN2 splice up,ELG1 DNA repair
CC(=O)Oc1c(Cl)cc(Cl)cc1/C=C/c1ccc2ccccc2n1,0,?,0,0,-,?
COc1ccc2c(c1)CCC/C2=N\Nc1nc(C(=O)NN)cs1,0,0,0,1.35µM,-,?
O=C(Cn1c(-c2cccs2)cc2cc(F)ccc21)NCCc1ccc(Cl)cc1,-,-,-,0,0,-
COCCn1c(C)cc(C(=O)CSc2nc3ccccc3c(=O)n2Cc2ccco2)c1C,3.16µM,1.26µM,?,1.69µM,7.08µM,?
COc1ccc(-c2cc(C(=O)N3CCN(c4ccccn4)CC3)c3ccccc3n2)cc1,?,2.8µM,0,0.67µM,-,?
CCOC(=O)c1cnc(SCc2ccc(C)cc2)nc1N,?,0,23.1µM,16.9µM,11.2µM,?
Cc1ccc(C)c(N2CCN(C(=O)c3cc4cc5ccc(C)cc5nc4s3)CC2)c1,-,-,-,0,0,-
CCOC(=O)c1c(C)oc2c1cc(NS(=O)(=O)c1ccc(C)cc1)c1ccccc12,-,-,-,?,0,-
O=C(CSc1ncccc1C(=O)O)Nc1ccc2c(c1)OCCO2,0,0,0,10.7µM,-,0
Cc1sc(NC(=O)c2c(F)cccc2F)nc1-c1ccccc1,0,0,0,?,-,0
CCOC(=O)c1sc(N/N=C/c2ccc(N(C)C)cc2)nc1C,0,?,0,11µM,-,0
Cc1ccc(S(=O)(=O)N/N=C/c2ccccc2O)cc1[N+](=O)[O-],0,0,0,15µM,0,0
COC(=O)c1cn(Cc2cc(OC)ccc2OC)cc(F)c1=O,0,0,0,0,-,0
Cc1nc(OCC(C)C)c2sc3nc4c(cc3c2n1)COC(C)(C)C4,1.78µM,1.41µM,?,9.53µM,-,?
COc1ccc(C(=O)/C=C/Nc2ccc(S(=O)(=O)Nc3cccc(C(C)=O)c3)cc2)cc1,0,0,0,0,0,23µM
CSCC(=O)N1CCCC(CNC(=O)c2ccc(-c3ccccc3)cc2)C1 (stereo not given),0,0,0,21.3µM,-,?
CCOC(=O)c1sc(=NC(=O)c2ccc(F)cc2)n(C)c1C,0,0,?,0.67µM,-,?
COc1ccc2[nH]c3c(c2c1)CCN1C(=O)C(CC(=O)NCc2ccc(OC)c(OC)c2)C[C@H](C(=O)N2CCCCC2)[C@@]31CCc1ccccc1 (stereo not given in full),-,-,0,-,-,0
O=C(NCc1ccncc1)C(=O)Nc1nccs1,0,0,0,0,-,0
Cc1ccc(C(=O)NCCn2ccc3ccccc32)cc1[N+](=O)[O-],0,0,0,0,?,0
COC(=O)c1cc(S(=O)(=O)NCC2CCN(CCc3cccs3)CC2)cn1C,0,0,0,0,-,0
CCOC(=O)c1ccc(NC(=O)Oc2ccccc2)cc1,0,0,0,?,0,?
COC(=O)c1ccc(/C=C2/SC(=S)N(CCC(=O)NCCCN3CCOCC3)C2=O)cc1,0,0,0,?,-,0
Cc1ccc(-c2nc(CS(=O)(=O)CC(=O)NC(C)CCc3ccccc3)c(C)o2)cc1 (stereo not given),-,-,-,0,0,-
CCc1nnc(NC(=O)Nc2ccc(OC)cc2)s1,?,?,?,16.9µM,0,?
SMILES,NPC1 promoter act,Rab9 promoter act,ELG1 genotox,FLuc modulator,SMN2 splice up,ELG1 DNA repair
CC1CC(C)CN(C(=O)Nc2ccc(Br)cc2)C1 (stereo not given),0,0,0,?,0,0
CC1CCN(S(=O)(=O)c2ccc(NC(=O)CCNC(=O)c3ccc(Cl)cc3)cc2)CC1,0,0,0,0,-,0
O=C(CSc1nc2ccccc2o1)N/N=C/c1ccc(C(=O)O)cc1,0,0,0,0,-,0
Cc1nnc(SCC(=O)NNC(=O)CC#N)[nH]c1=O,0,0,0,0,0,0
CCOc1ccccc1N=Cc1c(O)c2ccccc2oc1=O,0,0,0,?,-,0
COCCCNC(=O)c1cc2c(=O)oc3ccc(C)cc3c2s1,-,-,-,0,0,-
COc1cc(N)ccc1NC(=O)c1cc2ccccc2o1,4µM,3.2µM,?,11µM,-,?
C=CCn1c(NC(=O)c2ccc(C)cc2)nc2ccccc21,2.8µM,?,?,?,-,?
CN1CCN(Cc2coc3c(Cl)cc(Cl)cc3c2=O)CC1,0,0,0,0,-,0
CCOc1ccc(S(=O)(=O)NC(Cc2cnc[nH]2)C(=O)O)cc1 (stereo not given),0,0,0,0,0,0
COC(=O)c1ccc(C(=O)Nc2ccc(C(C)C)cc2N)cc1,?,?,0,0,0,?
CCOc1ccc(NC(=O)CN2C(=O)NC(CCc3ccccc3)C2=O)cc1OCC (stereo not given),-,-,0,-,-,?
CCC(=O)NC1=C(Nc2ccc(N)cc2)C(=O)c2ccccc2C1=O,0,2.8µM,0,27µM,-,?
CC(C)N(C(C)C)S(=O)(=O)c1ccc(NC(=O)c2cnccn2)cc1,0,0,0,0,-,?
O=C(Nc1ccccc1C(F)(F)F)c1cc(-c2ccc3c(c2)OCCO3)on1,-,-,-,0.38µM,-,-
O=C(O)Cc1sc(Nc2ccc(F)cc2)nc1-c1cccs1,0,?,0,16.9µM,-,?
Cc1cc2cc3c(cc2nc1SCC(=O)O)OCCO3,0,0,0,0,0,0
Fc1ccc2[nH]c(-c3cccs3)cc2c1,-,-,-,?,0,-
O=S(=O)(Nc1cccc(-c2ccc(N3CCCCCC3)nn2)c1)c1ccccc1Cl,0,0,0,8.49µM,-,0
N#CC1=C(N)Oc2c(ccc3ccccc23)C1c1cccs1 (stereo not given),0,0,18.4µM,?,0,?
O=C(Nc1ccc(N2CCCC2)cc1)c1cccc(-c2cc3ccccc3oc2=O)c1,0,0,0,10.7µM,0,0
O=C(Nc1ccc(F)cc1F)c1cc(-c2ccccc2O)no1,-,-,-,0,-,-
Nc1nonc1C(=O)N/N=C/c1ccc(-c2cccc(C(=O)O)c2)o1,0,0,0,17µM,0,?
CC1(C)CC2CC(C)(CN2S(=O)(=O)c2ccc(F)cc2F)C1 (stereo not given),0,0,0,0,-,0
COc1cccc(N2CCN(C(=O)c3c4c(nc5ccccc35)C(=O)N(C3CCCCC3)C4)CC2)c1,-,-,-,0,-,-
SMILES,NPC1 promoter act,Rab9 promoter act,ELG1 genotox,FLuc modulator,SMN2 splice up,ELG1 DNA repair
O=C1c2ccccc2CN1c1ccccc1,?,2µM,?,17µM,-,?
CC1=N/C(=C/c2cc(Br)cc(Br)c2O)C(=O)O1,0,0,0,0,-,0
CCOc1ccc(NS(=O)(=O)c2ccc3[nH]cc(C(=O)NCC4CCCO4)c(=O)c3c2)cc1 (stereo not given),?,0,0,27µM!,0,0
N=c1c2c3c(sc2nc2n1CCCCC2)CCCCC3,?,?,?,16.9µM,0,?
O=C(O)c1cc(-c2c[nH]c3ccccc23)nc2ccc3ccccc3c12,0,0,0,1.2µM,0,?
CCCn1c(C)cc(C(=O)CN2C(=O)c3cccc(N)c3C2=O)c1C,2.82µM,3.16µM,?,2.69µM,?,?
CCOc1ccc(N2Cc3ncccc3C2=O)cc1,3.2µM,2.5µM,?,13µM,10µM,?
Cc1csc(NC(=O)c2cc3c(C)nn(Cc4ccccc4Cl)c3s2)n1,0,0,0,11µM,0,?
COc1ccccc1-c1nc(-c2ccccc2)nc(N2CCN(C)CC2)c1C#N,0,0,0,0,0,21µM
